Source: PubChem BioAssay (several laboratories)
TRPM1 prom inh – reduces MITF-dependent TRPM1 promoter luciferase signal; inhibition, % at 12.5 µM; hit rate 0.83% among 330,000; SK-MEL-5 TRPM1 promoter luciferase, 24 h;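 active means mean inhibition across replicates of 60% or more, whatever share of single replicates reaches that level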
TROY NFkB inh – inhibitors of TROY-dependent NF-kB signaling. Q293 LMP1-TROYcd NF-kB luciferase reporter, 4 h. inhibition, % at 10 µM. hit rate 0.98% among 360,000. AID 1347056;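 active means compounds whose plate-normalised and pattern-corrected inhibition of the luciferase reporter signal at the single screening dose is 50% or more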
Peg3 prom inh – inhibitors of Peg3 promoter | HeLa PEG-Prom luciferase reporter, luminescence, overnight | inhibition, % at 20 µM | hit rate 1.7% among 360,000;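 active means inhibition of at least 50% at 20 µM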
TWEAK Fn14 block – TWEAK-Fn14 signaling inhibition. inhibition, % at 10 µM. TWEAK-stimulated Fn14 reporter cells, luciferase luminescence, 8 h. AID 1159606. hit rate 2% among 360,000; in the data active means inhibition above about 50%
Shn3 inh set2 – Schnurri-3 reporter inhibition in Clone20 osteoblasts | inhibition, % at 12.5 µM | AID 588674 | hit rate 0.52% among 360,000 | Clone20 osteoblast Shn3 3'UTR firefly luciferase, 24 h;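 active means mean inhibition of at least 75% with every replicate also reaching 75%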
LMP1 NFkB inh – Epstein-Barr LMP1 NF-kappaB reporter inhibition | LMP1-induced NF-kappaB luciferase reporter cells, luminescence | inhibition, % at 12.5 µM | hit rate 0.69% among 350,000 | AID 504558; in the data active means inhibition above about 41%
A number is an active result; . = inactive; / = no result given. This is a sample that favours compounds with a hit; in the whole collection about 4.1% have one here.

SMILES	TRPM1 prom inh	TROY NFkB inh	Peg3 prom inh	TWEAK Fn14 block	Shn3 inh set2	LMP1 NFkB inh
Cc1onc(-c2ccccc2)c1C(=O)N/N=C/c1ccco1	.	.	.	.	.	.
COc1ccccc1C(c1c(N)n(C)c(=O)n(C)c1=O)C(C)[N+](=O)[O-] (centres undefined)	/	.	.	.	.	/
Cc1ccc(CN(C(=O)N2CCN(C)CC2)S(=O)(=O)c2ccc(C)cc2)cc1	.	.	.	.	.	.
CC1(C)Cc2c(cnn2-c2cccc(F)c2)C(NC(=O)Cn2cccn2)C1 (centres undefined)	.	.	.	.	.	.
Cc1ccc2nc(COC(=O)c3ccc(Cl)nc3)cc(=O)n2c1	.	.	.	.	.	.
CCCNC(=O)C1(CC2CC(c3ccccc3)=NO2)CCN(C(=O)C2CCCC2)CC1 (centres undefined)	.	.	.	.	.	.
COC(=O)/C(=C\c1ccc([N+](=O)[O-])o1)NC(=O)c1ccccc1	.	.	.	.	.	.
CCOC(=O)c1c(N)n(CCOC(=O)c2cccs2)c2nc3ccccc3nc12	.	.	.	.	.	.
CCCCNc1c(-c2cccc(-c3cc(C(C)=O)cs3)c2)nc2ccc(C)cn12	.	.	62	.	.	.
O=C(Cc1cc(=O)[nH][nH]1)N/N=C/C=C/c1ccccc1	.	.	.	62	.	.
CC(C)(CC(=O)N1CCN(c2ccc(Cl)cc2)CC1)CC1=NS(=O)(=O)c2ccccc2N1	.	.	.	54	.	.
COc1ccc(CN(CC2CCC(C(=O)O)CC2)C(=S)Nc2cccc(C)c2)cc1 (centres undefined)	.	.	.	.	.	.
CCOC(=O)c1c(C2CC2)csc1NC(=O)COC(=O)c1cnc(Cl)c(Cl)c1	.	.	102	.	.	.
Cc1ccn2c(NC3CCCCC3)c(-c3cccc(-c4cccc(Cl)c4)c3)nc2c1	.	.	56	.	.	.
Cc1ccc(S(=O)(=O)N2C[C@@H]3[C@H]4CC[C@H](C4)[C@@H]3[C@@H](C)[C@@H]2c2cn(Cc3ccccc3)c3ncccc23)cc1	.	.	.	.	.	.
COc1ccc(C2/C(=C(/O)c3ccc(C)cc3)C(=O)C(=O)N2C)cc1 (centres undefined)	.	.	.	.	.	.
O=C1c2[nH]nc(-c3ccccc3O)c2C(c2cccc(Cl)c2)N1Cc1ccco1 (centres undefined)	.	.	60	.	.	.
CCN(C(=O)C1CC1)C1CCS(=O)(=O)C1 (centres undefined)	.	66	.	.	.	.
COc1ccc(CCN2C(=O)CSC2=S)cc1OC	.	.	60	.	.	.
CCCCNC(=S)Nc1ccc2nc3n(c(=O)c2c1)CCCCC3	.	.	.	.	.	.
COc1cccc(C(C)(O)c2nc(-c3cc(F)cc(F)c3)cs2)c1 (centres undefined)	/	.	.	54	.	/
O=C(O)CCCCCN1C(=O)/C(=C/c2cn(-c3ccccc3)nc2-c2cccs2)SC1=S	.	.	.	.	.	.
Cc1ccc(NC(=O)C2CCN(c3ncnc4sc(C)c(C)c34)CC2)cc1S(=O)(=O)N(C)C	.	51	.	55	.	.
Cc1ccc(NC(=O)Cn2nc(C)c3ccccc3c2=O)cc1F	.	.	.	.	.	44
Cc1ccc2nc(NC(=S)NC(=O)c3cccs3)sc2c1	.	54	.	.	.	.
SMILES	TRPM1 prom inh	TROY NFkB inh	Peg3 prom inh	TWEAK Fn14 block	Shn3 inh set2	LMP1 NFkB inh
COc1ccc(CC(=O)N2CCN=C2SCc2cccc([N+](=O)[O-])c2)cc1	.	.	.	.	.	.
Cc1cccc(C)c1-n1nnnc1C1(C)CCC(=O)N1Cc1ccc(F)cc1 (centres undefined)	/	.	/	.	/	/
COc1ccc(-n2c(C)c([N+](=O)[O-])c3ccc(O)c(CN(C)C)c32)cc1	.	/	.	80	.	70
O=C(Nc1nnc(CC2=CCCCC2)s1)c1cccs1	.	.	.	.	.	.
Cc1cc(C)cc(OCC(=O)Nc2ccncc2)c1	.	.	.	.	.	.
CCOC(=O)c1cnc2ccc(OCC)cc2c1NCc1ccccc1OC	.	54	.	72	.	.
CCN(CC)S(=O)(=O)c1ccc(=O)n(CC(=O)N2CCCc3cc(C)ccc32)c1	.	.	.	.	.	.
CCN(CC)C(=O)c1cccc(-c2csc(C(C)(O)c3cccc(OC)c3)n2)c1 (centres undefined)	/	.	.	65	.	/
Cc1onc(-c2ccccc2)c1C(=O)NC(=S)NNC(=O)c1ccc(O)cc1O	.	.	.	.	.	43
O=C(O)CSc1nnc(-c2ccc3c(c2)OCO3)o1	.	.	.	.	.	.
COc1cc(/C=C2\SC(=O)NC2=O)ccc1Oc1ccc([N+](=O)[O-])cc1[N+](=O)[O-]	.	.	.	63	.	.
